# In all, about 220,000 compounds went through this assay and about 5,700 (2.6%) were called active. About 18% were inconclusive and are not listed. Calls come from the whole dose curve; as a rule, active = well fitted inhibition curve with a large enough effect; inconclusive = small, poorly fitted or top-dose-only effect; inactive = no such curve, though single readings can be large or run the other way. The list comes from a sample in which actives are over-represented; it also holds similar structures and randomly drawn compounds.
# Target: Lysine-specific demethylase 5B (Homo sapiens) (UniProt Q9UGL1)
# Sequence (Q9UGL1 whole entry, looked up): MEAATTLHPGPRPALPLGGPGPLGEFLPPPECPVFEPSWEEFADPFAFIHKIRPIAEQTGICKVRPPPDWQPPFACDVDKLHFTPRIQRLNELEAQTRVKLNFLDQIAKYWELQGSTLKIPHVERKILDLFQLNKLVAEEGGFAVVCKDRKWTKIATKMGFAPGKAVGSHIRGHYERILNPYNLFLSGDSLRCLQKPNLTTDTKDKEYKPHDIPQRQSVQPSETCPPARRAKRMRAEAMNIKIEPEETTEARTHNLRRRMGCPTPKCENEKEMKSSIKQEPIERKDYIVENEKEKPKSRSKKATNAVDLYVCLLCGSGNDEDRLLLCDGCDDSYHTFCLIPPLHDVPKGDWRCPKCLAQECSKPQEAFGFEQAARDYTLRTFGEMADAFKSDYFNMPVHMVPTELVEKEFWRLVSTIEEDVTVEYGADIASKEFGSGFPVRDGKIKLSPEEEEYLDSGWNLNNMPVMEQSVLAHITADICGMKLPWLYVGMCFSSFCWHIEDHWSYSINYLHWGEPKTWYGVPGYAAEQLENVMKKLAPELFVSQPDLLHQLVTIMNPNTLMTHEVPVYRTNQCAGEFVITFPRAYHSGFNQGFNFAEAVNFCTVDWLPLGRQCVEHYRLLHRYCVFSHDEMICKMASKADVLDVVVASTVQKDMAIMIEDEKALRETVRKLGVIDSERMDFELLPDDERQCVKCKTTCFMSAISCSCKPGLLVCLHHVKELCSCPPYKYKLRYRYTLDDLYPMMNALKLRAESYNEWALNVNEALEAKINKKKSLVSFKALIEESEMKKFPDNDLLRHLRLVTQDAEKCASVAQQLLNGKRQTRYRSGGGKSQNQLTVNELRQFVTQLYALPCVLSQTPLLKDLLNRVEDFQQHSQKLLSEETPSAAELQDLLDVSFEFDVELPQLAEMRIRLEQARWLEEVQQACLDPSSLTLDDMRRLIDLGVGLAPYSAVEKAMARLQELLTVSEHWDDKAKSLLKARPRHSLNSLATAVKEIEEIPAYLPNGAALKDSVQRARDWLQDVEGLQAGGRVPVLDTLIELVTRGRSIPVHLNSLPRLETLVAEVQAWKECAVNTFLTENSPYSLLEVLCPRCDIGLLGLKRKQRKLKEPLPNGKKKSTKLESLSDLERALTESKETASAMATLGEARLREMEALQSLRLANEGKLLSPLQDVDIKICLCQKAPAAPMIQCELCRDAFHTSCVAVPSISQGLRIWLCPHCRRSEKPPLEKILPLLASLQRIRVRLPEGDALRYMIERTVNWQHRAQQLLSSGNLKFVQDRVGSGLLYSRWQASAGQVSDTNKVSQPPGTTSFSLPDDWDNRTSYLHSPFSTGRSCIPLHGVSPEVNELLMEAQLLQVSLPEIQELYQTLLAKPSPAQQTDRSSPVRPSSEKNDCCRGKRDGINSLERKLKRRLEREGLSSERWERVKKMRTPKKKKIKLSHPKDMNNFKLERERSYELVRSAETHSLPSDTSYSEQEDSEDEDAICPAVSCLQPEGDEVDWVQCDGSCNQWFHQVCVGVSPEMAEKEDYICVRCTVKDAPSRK
# Assay: Primary screen for KDM5B Histone Demethylases FDH-coupled qHTS; note: nearly all actives have a fitted effect of over 70% in size; for activity change, negative = inhibition: 0% is about no effect
# Details: FDH-coupled NADH fluorescence (FDH is formaldehyde dehydrogenase); series mostly up to 57.7 µM; activity change, negative = inhibition: at the top concentration
# Text: Assay Submitter (PI): Qin Yan, Ph.D. (Yale University) and Xiaodong Cheng, Ph.D. (MD Anderson) This project was funded as part of the NCI NEXT Program and Chemical Biology Consortium (CBC) The histone demethylases, KDM5A and KDM5B catalyze the demethylation of lysine 4 on histone H3 (H3K4me3/2). They are overexpressed in a variety of cancers and have been implicated in cancer cell growth, metastasis, drug resistance, and tumor growth. KDM5A is amplified and overexpressed in breast and gastric cancer; and is translocated in leukemia. While KDM5B is highly expressed in human mammary tumors and breast cancer cell lines, but not in normal adult breast tissue. Moreover, knockdown of KDM5B leads to upregulation of tumor suppressor genes, including BRCA1. The goal of this project is to employ qHTS to identify selective small molecule inhibitors of KDM5A/B demethylase activity to better understand the role of KDM5 in cancer and to develop novel therapies. We employed an FDH-coupled assay previously reported by Sakurai et al. to monitor in vitro KDM5 demethylase activity. Compounds showing dose response inhibition are re-acquired, validated, and tested for non-specific interference with the formaldehyde dehydrogenase (FDH) counterscreen. True inhibitors are validated using an AlphaLisa secondary screen, which employs an H3K4(me2-1)-specific antibody to monitor demethylation of a biotin-tagged H3K4(me3) peptide substrate. Inhibitors are profiled against KDM4A and KDM6A AlphaLisa counterscreens to determine level of demethylase specificity; and against the TruHits counterscreen to eliminate non-specific inhibitory activity on the AlphaLISA detection method. Selective inhibitors identified from the primary and secondary screening are tested in cells using immunofluorescence to monitor global H3K4 tri-methylation as a measure of KDM5A/B inhibition. Early Translation Branch (ETB) National Center for Advancing Translational Sciences (NCATS), Rockville, MD National Institute of Health (NIH), Bethesda, Maryland [1] Sakurai, M et al. A miniaturized screen for inhibitors of Jumonji histone demethylases. Mol Biosyst. 2010 Feb;6(2):357-64. doi: 10.1039/b912993f. Epub 2009 Oct 8.
# Materials: 1536-well Black, solid bottom, medium binding assay plate is purchased from Greiner Bio-one. The enzymes (KDM5B) and substrate (H3K4me3/2) are provided by the principal investigators. The buffer for this assay is composed of 50mM HEPES at pH 7.5 with 0.01% Tween-20. FDH coupled Demethylase qHTS protocol: Three microliter enzyme mix (buffer + 200nM KDM5BDeltaAP final concentration) is dispensed into the assay plate using the BioRAPTR Flying Reagent Dispenser (FRD; […]). Compound (at various final concentration) and control solution is pin transferred to the assay plate using the Kalypsys 1536-pin tool apparatus. The assay plate is incubated for 10 min at room temperature followed by addition of 1uL substrate mix (buffer + 100uM ascorbic acid, 50uM ferrous ammonium sulfate, 12.5uM H3K4Me3, 25uM a-ketoglutarate, 0.25 mM NAD+, 0.25 U/mL formaldehyde dehydrogenase using the FRD yielding a total reaction volume of 4 uL. Initial fluorescence (Read1) is detected using the PerkinElmer ViewLux plate reader equipped with 340 nm excitation and 450 nm emission filters. The final fluorescence (Read2) signal is obtained after 30 min of room temperature incubation. Delta RFU is calculated (Read2 - Read1) and is used to generated dose response curves.
# Potency is the fitted concentration of half-maximal effect.
SMILES,"activity change, negative = inhibition",Potency
COC(=O)c1ccc(/C=C2\CCc3c(C)cc(C)cc3C2=O)cc1,-17.2% (inactive),
COc1ccccc1-c1cc(C(=O)NCc2cnn(C)c2)c2c(c1)N(C)CCO2,,28.2 µM (active)
O=C(Cc1ccc(Cl)cc1)NCc1nnc2ccc(-c3ccc(F)cc3)nn12,,25.1 µM (active)
O=C(c1nc(-c2cccnc2)c2cnccn12)N1CCN(c2ncccn2)CC1,-2790% (inactive),
CC(C)(C)c1cc(NC(=O)Nc2cc(Cl)cc(Cl)c2)no1,6.25% (inactive),
O=C(CCNC(=O)c1cnccn1)Nc1ccccc1Cc1ccccc1,6.99% (inactive),
COc1cccc(CN2CCN(Cc3ncccc3C)CC2)c1O,-54.2% (inactive),
Cc1cc(C)nc(NC(=O)Nc2ccc(C)c(F)c2)c1,4.73% (inactive),
O=C(N[C@@H]1CN(c2ccncn2)C[C@H]1CO)C1CCCC1,12% (inactive),
O=C(CCOc1ccc(Cl)cc1)N1CCC(c2nnc3n2CCC3)CC1,-10.3% (inactive),
CCc1ccc(OCC(=O)Nc2ccc(S(=O)(=O)NC(C)(C)C)cc2)cc1,-20.3% (inactive),
COc1ccccc1OCCNC(=O)c1cn2ccnc(-c3ccc(C)cc3)c2n1,,28.2 µM (active)
CCc1c(C)sc(NC(=O)C(CC)CC)c1C#N,-13.5% (inactive),
CCNC(=O)NC(=O)CN1CCCC(c2nc3ccccc3o2)C1 (stereo unspecified),2.2% (inactive),
CCCn1c(CN2CCCCC2)nc2cc(NC(=O)c3cc(OC)c(OC)c(OC)c3)ccc21,5.88% (inactive),
Cc1ccsc1-c1[nH]nc2ncc(-c3ccccc3O)nc12,-14.5% [at 86.2 µM] (inactive),
CNC(=O)c1sc(NCc2ccccc2OC)nc1C,-25% (inactive),
Cc1nccnc1N1CCC(c2nnc(CN3CCCC3)n2C)CC1,9.79% (inactive),
CC(C)CC(=O)N1CCC(c2noc(-c3cnccn3)n2)C1 (stereo unspecified),-1.65% (inactive),
COCCN1C(=O)c2cccn2CC1CNC(=O)c1ccccc1F (stereo unspecified),-17.1% (inactive),
Cc1cccc(C)c1-c1nc(C(=O)NCc2ccc(F)cc2)n2ccccc12,,28.2 µM (active)
O=C1CCC/C(=N/NC(=O)c2cc(-c3ccncc3)nc3ccccc23)C1,-14.2% (inactive),
COCCn1c(C(=O)NCc2ccncc2)nc2ccccc2c1=O,11.4% (inactive),
O=C(Cc1cccn1-c1ccccc1)N1CCOCC1,-6.08% (inactive),
CN1CCN([C@H]2CCN(C(=O)Cc3cccc(O)c3)C[C@H]2CCCO)CC1,-8.3% (inactive),
COC(=O)[C@@H]1Cc2c([nH]c3ccccc23)[C@H]2C[C@H](NCCNC(C)=O)C[C@@H](c3ccc(C)cc3)N21,,17.8 µM (active)

SMILES,"activity change, negative = inhibition",Potency
CN(CC(=O)NCCN1CCOCC1)S(=O)(=O)c1ccc(F)cc1,18% (inactive),
O=C(c1ccccc1F)N1CCC2(CC1)C(=O)NN=C2C1CC1,7.64% [at 86.2 µM] (inactive),
CN(Cc1nccn1C)C(=O)c1cc(CN2CCC(Cc3ccccc3)CC2)on1,-7.68% (inactive),
CN(C(=O)Cn1c(=O)n(C)c(=O)c2sccc21)c1ccccc1,-13.8% (inactive),
Cc1ccc(NC(=O)c2ccoc2)cc1I,-7.73% (inactive),
COc1cccc(NC(=O)O[C@@H]2CO[C@H]3[C@@H]2OC[C@@H]3Nc2nccc(-c3cccs3)n2)c1,,15.8 µM (active)
CC(C)Nc1ncc(C(=O)NC2CCCN(CCc3ccccc3)C2)cn1 (stereo unspecified),,25.1 µM (active)
CC(=O)c1ccc(N2CCN(C(=O)CCNC(=O)Cn3ccc4ccccc4c3=O)CC2)cc1,-4.99% (inactive),
COC(=O)CC(NC(=O)c1nn(C)c(=O)c2ccccc12)c1ccccc1 (stereo unspecified),23.1% (inactive),
Cc1cnc(CCNC(=O)Nc2ccccc2F)n1C1CCC1,-9.92% (inactive),
CC1(C)CC(=O)C/C(=N/NC(=O)c2ccccc2Br)C1,12.7% (inactive),
C=CCNC(=O)C1N(C(C)C)C(=O)C12CCCC2 (stereo unspecified),-0.645% (inactive),
O=C(Nc1ccccc1C(F)(F)F)N1CCC(N2CCN(Cc3ccccn3)C(=O)C2=O)CC1,19.7% (inactive),
O=C(NC1CCN(c2cc(-c3ccccc3)[nH]n2)CC1)c1cccs1,5.39% (inactive),
COc1ccc(NC(=O)Cn2cccc2-c2nc(-c3ccc4c(c3)OCO4)no2)c(OC)c1,3.86% (inactive),
Oc1c(-c2ccccc2)nc2sc3c(c2c1-c1ccccc1)CCCC3,-25.6% (inactive),
Cc1cccc(C(=O)N2CCN(S(=O)(=O)N3CCCCC3)CC2)c1,32.8% (inactive),
O=C(c1cccnc1)N1CCC2(CCCN(C3CCOCC3)C2=O)C1 (stereo unspecified),10.8% (inactive),
O=C(NC1CCCN(c2cc(-c3ccc(Cl)cc3)[nH]n2)C1)c1ccccc1F (stereo unspecified),-5.14% (inactive),
N#Cc1c(N)n[nH]c1CCCNc1nc(-c2ccncc2)nc2ccccc12,-4.51% (inactive),
O=C(COc1cccc(-n2cnnn2)c1)Nc1ccc(S(=O)(=O)N2CCOCC2)cc1,1.49% (inactive),
Cc1ccccc1NC(=O)C(C)Sc1ccc(C(F)(F)F)cn1 (stereo unspecified),35.1% (inactive),
CC(c1nc2ccccc2s1)N(C)C(=O)c1cccc(S(=O)(=O)Nc2ccc(Cl)cc2)c1 (stereo unspecified),5.35% (inactive),
Cc1n[nH]c(C)c1CCC(=O)N[C@@H]1CN(S(C)(=O)=O)C[C@H]1CN(C)C,-5.53% (inactive),
CCn1c(=O)c2ccnn2c2ccc(C(=O)NC3CCCCC3)cc21,,25.1 µM (active)

# — PubChem BioAssay AID1347165 (National Center for Advancing Translational Sciences (NCATS), 2019)
